Common to all, as to experiment: DAPPL (digital affinity profiling via proximity ligation, sequencing); 10 mM Tris-HCl pH 7.5, 50 mM NaCl, 1 mM DTT, 4% glycerol, room temperature, 30 min; GST-TFs on glutathione beads, 16-mer random dsDNA library, 0.1% formaldehyde crosslink after washing; high values mean tight binding
Common to all, as to conditions: protein: recombinant; tags: N-terminal GST; dsDNA, one strand shown

One assay has as its target T1, ELK1 (Homo sapiens, UniProt P19419 1-428).
T1 sequence: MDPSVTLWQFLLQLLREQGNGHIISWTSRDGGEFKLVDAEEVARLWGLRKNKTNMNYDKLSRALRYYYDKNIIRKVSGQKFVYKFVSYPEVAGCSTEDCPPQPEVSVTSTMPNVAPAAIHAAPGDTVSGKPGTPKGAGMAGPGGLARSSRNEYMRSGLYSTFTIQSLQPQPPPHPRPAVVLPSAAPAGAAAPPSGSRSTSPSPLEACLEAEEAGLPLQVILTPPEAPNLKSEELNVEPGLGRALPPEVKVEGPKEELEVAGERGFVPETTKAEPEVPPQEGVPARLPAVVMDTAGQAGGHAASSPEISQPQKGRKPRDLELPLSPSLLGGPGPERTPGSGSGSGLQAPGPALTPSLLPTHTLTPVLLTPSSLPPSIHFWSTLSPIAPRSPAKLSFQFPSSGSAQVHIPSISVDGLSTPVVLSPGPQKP
The essentials:
(§1)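 A tag-only sample was pooled with DNA-barcoded human transcription factors that had been expressed in yeast as GST fusions and captured on glutathione beads. The pools were incubated for 30 min at room temperature with 200 nmole of a random double-stranded 16-mer DNA library in Tris/NaCl/DTT/glycerol buffer, then washed, crosslinked with 0.1% formaldehyde, proximity-ligated (BsaI/T4 ligase, 1 h, 37 °C), PCR-amplified and sequenced on an Illumina NextSeq500. Binding signal is each hexamer's read frequency for a factor divided by its frequency for the tag-only sample.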

The target of the next assay is T2, GABPA (Homo sapiens, UniProt Q06546 1-454).
T2 sequence: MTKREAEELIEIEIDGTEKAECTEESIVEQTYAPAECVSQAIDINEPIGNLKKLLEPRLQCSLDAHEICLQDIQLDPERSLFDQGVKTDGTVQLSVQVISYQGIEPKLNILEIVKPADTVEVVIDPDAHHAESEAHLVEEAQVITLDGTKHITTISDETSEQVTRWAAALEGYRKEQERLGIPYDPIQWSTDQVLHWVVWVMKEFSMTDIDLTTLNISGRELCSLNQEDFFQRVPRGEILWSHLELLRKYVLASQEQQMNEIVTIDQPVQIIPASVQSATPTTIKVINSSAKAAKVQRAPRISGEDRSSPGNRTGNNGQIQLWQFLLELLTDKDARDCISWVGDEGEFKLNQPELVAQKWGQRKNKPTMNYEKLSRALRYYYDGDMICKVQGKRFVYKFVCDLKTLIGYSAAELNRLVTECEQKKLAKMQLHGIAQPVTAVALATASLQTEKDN
The essentials: as §1

In a further assay the target is T3, ERG (Homo sapiens, UniProt P11308 1-479).
T3 sequence: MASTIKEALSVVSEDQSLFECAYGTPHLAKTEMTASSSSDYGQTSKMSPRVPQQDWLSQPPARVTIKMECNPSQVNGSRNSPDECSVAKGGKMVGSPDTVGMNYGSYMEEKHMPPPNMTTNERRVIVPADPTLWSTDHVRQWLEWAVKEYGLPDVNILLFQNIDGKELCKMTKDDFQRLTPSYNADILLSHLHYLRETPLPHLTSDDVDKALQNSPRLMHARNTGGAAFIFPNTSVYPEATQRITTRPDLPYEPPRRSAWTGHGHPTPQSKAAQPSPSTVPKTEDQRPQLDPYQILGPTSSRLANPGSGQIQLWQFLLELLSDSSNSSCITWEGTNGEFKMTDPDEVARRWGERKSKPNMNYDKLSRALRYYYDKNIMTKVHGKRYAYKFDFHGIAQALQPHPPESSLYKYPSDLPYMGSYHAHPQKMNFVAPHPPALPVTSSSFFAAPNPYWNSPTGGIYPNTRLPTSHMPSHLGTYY
The method, boiled down: as §1

For the next assay, the target named is ELF1 (Homo sapiens, UniProt P32519 1-619). The essentials:
as §1

The target of another assay is T4, EHF (Homo sapiens, UniProt Q9NZC4 1-300).
T4 sequence: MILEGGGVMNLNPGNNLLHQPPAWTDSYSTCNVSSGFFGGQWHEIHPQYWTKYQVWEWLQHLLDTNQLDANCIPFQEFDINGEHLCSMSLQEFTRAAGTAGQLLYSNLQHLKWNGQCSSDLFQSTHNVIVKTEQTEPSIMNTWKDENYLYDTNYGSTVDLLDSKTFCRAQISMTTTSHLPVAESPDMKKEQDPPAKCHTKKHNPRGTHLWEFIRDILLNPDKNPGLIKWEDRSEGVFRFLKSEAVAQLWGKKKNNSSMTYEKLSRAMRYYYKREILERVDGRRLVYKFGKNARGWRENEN
The method, boiled down: as §1

For a further assay, the target named is SPIB (Homo sapiens, UniProt Q01892 1-262). The essentials:
as §1

Another assay has as its target T5, SPIC (Homo sapiens, UniProt Q8N5J4 1-248).
T5 sequence: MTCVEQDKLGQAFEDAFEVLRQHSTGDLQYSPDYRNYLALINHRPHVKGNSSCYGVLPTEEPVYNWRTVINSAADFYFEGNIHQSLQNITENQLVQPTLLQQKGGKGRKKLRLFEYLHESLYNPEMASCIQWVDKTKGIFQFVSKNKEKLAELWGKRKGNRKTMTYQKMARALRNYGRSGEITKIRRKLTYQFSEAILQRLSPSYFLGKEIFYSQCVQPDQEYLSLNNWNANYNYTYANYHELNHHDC
The method, boiled down:
as §1

A further assay has as its target ELF4 (Homo sapiens, UniProt Q99607 1-663). The method, boiled down:
as §1

The next assay deals with T6, ELK4 (Homo sapiens, UniProt P28324-2 1-405).
T6 sequence: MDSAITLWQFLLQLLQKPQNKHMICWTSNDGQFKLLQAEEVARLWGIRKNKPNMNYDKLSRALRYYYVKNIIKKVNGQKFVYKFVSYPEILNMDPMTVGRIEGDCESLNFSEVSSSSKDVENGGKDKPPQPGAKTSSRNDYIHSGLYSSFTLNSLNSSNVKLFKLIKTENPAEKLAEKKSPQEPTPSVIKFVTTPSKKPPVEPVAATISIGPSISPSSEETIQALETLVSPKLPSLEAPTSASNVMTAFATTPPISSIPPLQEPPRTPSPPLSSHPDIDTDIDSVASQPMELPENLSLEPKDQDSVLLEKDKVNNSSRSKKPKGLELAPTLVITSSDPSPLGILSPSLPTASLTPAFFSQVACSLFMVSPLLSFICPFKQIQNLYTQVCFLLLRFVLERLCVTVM
The method, boiled down: as §1

The target of a further assay is ETV1 (Homo sapiens, UniProt P50549 1-477). The essentials:
as §1

In the next assay the target is T7, ERF (Homo sapiens, UniProt P50548 1-548).
T7 sequence: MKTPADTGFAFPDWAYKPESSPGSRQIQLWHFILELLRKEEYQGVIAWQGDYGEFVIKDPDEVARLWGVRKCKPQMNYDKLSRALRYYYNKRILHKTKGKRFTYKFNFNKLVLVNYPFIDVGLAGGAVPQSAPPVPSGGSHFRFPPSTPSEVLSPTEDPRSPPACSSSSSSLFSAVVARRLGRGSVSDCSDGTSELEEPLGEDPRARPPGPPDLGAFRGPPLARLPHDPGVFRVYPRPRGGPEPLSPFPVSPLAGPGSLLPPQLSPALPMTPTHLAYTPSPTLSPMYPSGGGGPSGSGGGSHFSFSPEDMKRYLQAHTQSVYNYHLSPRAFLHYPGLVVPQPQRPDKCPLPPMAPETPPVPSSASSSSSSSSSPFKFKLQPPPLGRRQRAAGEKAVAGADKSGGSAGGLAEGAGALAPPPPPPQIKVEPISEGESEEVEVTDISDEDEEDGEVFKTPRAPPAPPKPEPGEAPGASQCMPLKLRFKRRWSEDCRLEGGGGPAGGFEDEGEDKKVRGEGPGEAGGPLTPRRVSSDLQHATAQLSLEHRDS
The method, boiled down: as §1

In another assay the target is T8, ETV3L (Homo sapiens, UniProt Q6ZN32 1-361).
T8 sequence: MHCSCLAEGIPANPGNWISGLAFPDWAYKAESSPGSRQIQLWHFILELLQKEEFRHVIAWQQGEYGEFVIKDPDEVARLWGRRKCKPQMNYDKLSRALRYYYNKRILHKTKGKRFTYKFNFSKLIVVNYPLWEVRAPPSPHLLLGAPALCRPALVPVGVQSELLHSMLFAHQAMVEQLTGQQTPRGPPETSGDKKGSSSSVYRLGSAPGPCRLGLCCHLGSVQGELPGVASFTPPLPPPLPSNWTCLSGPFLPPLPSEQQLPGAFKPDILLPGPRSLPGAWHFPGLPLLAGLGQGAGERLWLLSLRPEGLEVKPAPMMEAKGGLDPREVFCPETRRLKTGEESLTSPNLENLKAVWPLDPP
The essentials: as §1

Another assay has as its target T9, ETS2 (Homo sapiens, UniProt P15036 1-469).
T9 sequence: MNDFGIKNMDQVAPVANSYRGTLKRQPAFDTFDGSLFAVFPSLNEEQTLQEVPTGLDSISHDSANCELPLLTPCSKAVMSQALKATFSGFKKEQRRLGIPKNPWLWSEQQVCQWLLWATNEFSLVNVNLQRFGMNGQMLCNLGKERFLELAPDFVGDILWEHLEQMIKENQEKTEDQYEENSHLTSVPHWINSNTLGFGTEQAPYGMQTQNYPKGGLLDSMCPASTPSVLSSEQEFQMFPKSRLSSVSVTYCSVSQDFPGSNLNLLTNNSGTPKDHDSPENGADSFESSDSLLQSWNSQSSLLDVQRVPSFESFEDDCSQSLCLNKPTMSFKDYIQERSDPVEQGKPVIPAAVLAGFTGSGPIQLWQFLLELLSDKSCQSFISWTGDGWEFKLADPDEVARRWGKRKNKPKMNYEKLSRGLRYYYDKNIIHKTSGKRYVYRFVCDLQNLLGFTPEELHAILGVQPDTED
The method, boiled down: as §1

Another assay deals with T10, ETV7 (Homo sapiens, UniProt Q9Y603 1-341).
T10 sequence: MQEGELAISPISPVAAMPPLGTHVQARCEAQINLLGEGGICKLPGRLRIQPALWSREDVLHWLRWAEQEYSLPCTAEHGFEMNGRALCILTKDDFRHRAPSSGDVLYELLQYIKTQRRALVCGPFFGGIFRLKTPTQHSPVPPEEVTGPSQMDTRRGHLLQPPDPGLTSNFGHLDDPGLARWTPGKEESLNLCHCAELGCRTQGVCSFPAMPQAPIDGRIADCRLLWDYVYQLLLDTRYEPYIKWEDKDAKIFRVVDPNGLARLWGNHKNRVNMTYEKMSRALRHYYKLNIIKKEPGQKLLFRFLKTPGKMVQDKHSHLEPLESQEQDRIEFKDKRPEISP
The essentials:
as §1

In another assay the target is ETV6 (Homo sapiens, UniProt P41212 1-452). The essentials:
as §1

Chain of ETV6 (P41212 whole entry): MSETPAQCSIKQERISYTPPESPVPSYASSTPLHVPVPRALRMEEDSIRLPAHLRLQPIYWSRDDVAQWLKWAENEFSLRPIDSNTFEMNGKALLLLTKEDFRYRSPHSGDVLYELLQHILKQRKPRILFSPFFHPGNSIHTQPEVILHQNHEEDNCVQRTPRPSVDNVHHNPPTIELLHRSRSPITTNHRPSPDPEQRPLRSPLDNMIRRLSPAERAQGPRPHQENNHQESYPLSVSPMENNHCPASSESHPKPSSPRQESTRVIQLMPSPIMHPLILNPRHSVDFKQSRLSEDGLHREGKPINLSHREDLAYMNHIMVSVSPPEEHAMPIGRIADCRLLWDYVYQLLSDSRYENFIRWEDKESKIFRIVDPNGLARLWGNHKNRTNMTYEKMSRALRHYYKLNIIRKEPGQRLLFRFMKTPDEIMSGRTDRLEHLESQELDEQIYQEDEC
Chain of ETV1 (P50549 whole entry): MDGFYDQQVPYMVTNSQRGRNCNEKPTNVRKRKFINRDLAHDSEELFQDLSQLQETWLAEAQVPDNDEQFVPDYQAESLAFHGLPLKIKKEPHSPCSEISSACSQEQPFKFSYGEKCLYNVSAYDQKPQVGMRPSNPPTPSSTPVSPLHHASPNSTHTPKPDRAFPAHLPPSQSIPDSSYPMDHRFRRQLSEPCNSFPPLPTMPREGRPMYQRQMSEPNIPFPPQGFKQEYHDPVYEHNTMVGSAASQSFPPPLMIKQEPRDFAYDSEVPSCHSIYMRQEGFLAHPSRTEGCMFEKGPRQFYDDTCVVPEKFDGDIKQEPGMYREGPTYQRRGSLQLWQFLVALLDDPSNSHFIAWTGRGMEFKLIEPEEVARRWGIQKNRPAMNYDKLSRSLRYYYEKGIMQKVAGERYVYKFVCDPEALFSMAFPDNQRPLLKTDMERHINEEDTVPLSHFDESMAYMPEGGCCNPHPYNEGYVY
Chain of ELF1 (P32519 whole entry): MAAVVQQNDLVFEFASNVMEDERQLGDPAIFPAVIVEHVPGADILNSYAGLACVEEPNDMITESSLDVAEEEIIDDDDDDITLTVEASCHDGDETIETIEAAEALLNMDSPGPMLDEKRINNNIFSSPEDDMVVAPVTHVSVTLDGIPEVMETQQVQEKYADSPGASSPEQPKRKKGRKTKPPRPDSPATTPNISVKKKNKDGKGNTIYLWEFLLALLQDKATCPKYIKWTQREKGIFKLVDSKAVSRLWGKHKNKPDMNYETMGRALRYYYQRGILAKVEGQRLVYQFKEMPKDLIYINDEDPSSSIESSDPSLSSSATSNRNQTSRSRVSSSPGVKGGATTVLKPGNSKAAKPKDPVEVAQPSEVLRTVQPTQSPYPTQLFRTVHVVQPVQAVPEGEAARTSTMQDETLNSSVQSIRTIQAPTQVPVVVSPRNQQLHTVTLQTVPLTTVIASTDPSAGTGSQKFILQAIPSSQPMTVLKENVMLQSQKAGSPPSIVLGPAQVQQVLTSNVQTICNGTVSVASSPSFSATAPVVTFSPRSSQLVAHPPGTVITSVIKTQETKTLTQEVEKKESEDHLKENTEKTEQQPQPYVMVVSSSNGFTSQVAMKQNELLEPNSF
Chain of SPIB (Q01892 whole entry): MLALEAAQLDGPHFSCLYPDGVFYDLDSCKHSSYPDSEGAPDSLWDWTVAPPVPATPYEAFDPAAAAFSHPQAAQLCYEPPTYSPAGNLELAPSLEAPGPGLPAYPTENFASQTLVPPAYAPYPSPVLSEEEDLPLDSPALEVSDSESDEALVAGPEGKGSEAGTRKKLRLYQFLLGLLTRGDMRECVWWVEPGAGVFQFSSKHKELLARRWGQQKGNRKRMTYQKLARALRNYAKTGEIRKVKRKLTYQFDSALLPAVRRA
Chain of ELF4 (Q99607 whole entry): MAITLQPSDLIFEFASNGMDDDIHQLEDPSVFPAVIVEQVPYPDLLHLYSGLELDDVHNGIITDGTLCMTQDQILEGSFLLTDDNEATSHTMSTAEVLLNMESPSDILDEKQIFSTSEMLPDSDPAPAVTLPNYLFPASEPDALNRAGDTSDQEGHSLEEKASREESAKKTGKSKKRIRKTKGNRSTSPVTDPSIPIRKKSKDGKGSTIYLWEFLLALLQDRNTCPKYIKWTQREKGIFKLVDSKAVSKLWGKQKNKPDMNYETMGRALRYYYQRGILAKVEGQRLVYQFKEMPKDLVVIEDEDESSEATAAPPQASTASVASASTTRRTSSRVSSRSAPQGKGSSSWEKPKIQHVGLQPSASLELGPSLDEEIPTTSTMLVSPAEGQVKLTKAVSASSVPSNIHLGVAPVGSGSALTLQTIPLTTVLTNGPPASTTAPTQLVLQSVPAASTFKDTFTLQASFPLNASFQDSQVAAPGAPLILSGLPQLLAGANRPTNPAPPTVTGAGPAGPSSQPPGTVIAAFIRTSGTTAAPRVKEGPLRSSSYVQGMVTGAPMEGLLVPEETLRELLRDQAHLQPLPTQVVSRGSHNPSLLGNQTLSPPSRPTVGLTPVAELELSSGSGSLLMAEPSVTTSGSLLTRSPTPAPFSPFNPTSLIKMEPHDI

As for GTTCGC, the binding signal with ELK1 is 1.08 fold enrichment (6-mer frequency, TF over GST control); with GABPA it was 1.03 fold enrichment (6-mer frequency, TF over GST control); with ERG it was 1.04 fold enrichment (6-mer frequency, TF over GST control); with ELF1, 1.02 fold enrichment (6-mer frequency, TF over GST control); with EHF, 1.05 fold enrichment (6-mer frequency, TF over GST control); in the assay with SPIB, 1.11 fold enrichment (6-mer frequency, TF over GST control). In addition, the binding signal with SPIC is 1.17 fold enrichment (6-mer frequency, TF over GST control); with ELF4 it was 1.1 fold enrichment (6-mer frequency, TF over GST control); with ELK4, 1.16 fold enrichment (6-mer frequency, TF over GST control); with ETV1 it was 1.14 fold enrichment (6-mer frequency, TF over GST control); with ERF it was 1.18 fold enrichment (6-mer frequency, TF over GST control); with ETV3L, 1.07 fold enrichment (6-mer frequency, TF over GST control). Moreover, the binding signal was 1 fold enrichment (6-mer frequency, TF over GST control) with ETS2; 1.02 fold enrichment (6-mer frequency, TF over GST control) with ETV7; 1.07 fold enrichment (6-mer frequency, TF over GST control) in the assay with ETV6.

The values are drawn from publication PMC7862700, “An all-to-all approach to the identification of sequence-specific readers for epigenetic DNA modifications on cytosine”.
